Data: the supplement of paper PMC8728848
The entries come from a sample that favours the strongest signals as a whole.

Key:
Experiment in all cases: glycan array binding signal (z-score within array); higher = stronger binding
Conditions in all cases: glycan notation: IUPAC condensed, linker removed
[1] = biological target: Fuc(a1-2)Gal(b1-3)GalNAc(b1-3)Gal
How it was run: (§1)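 Glycan array data came from 3228 arrays in the Consortium for Functional Glycomics database, and only arrays with an available protein sequence were kept. Glycan names were put into IUPAC-condensed notation, and columns mapping to the same glycan were averaged. The binding signal is a within-array Z-score, averaged across arrays of one protein sequence run at different concentrations or buffers and across linkers. A negative Z-score can be read as non-binding.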

[2] = biological target: Fuc(a1-2)Gal(b1-3)GlcNAc(b1-3)GalNAc
How it was run: as §1

Fuc(a1-2)Gal(b1-4)Glc = biological target: Fuc(a1-2)Gal(b1-4)Glc
How it was run: as §1

[3] = biological target: Fuc(a1-2)Gal(b1-4)GlcNAc6S
How it was run: as §1

[4] = biological target: Fuc(a1-2)Gal(b1-4)[Fuc(a1-3)]GlcNAc(b1-2)[Fuc(a1-2)Gal(b1-4)[Fuc(a1-3)]GlcNAc(b1-4)]Man(a1-3)[Fuc(a1-2)Gal(b1-4)[Fuc(a1-3)]GlcNAc(b1-2)Man(a1-6)]Man(b1-4)GlcNAc(b1-4)GlcNAc
How it was run: as §1

[5] = biological target: Fuc(a1-2)Gal(b1-4)[Fuc(a1-3)]GlcNAc(b1-3)Gal(b1-4)[Fuc(a1-3)]GlcNAc(b1-3)Gal(b1-4)[Fuc(a1-3)]GlcNAc
How it was run: as §1

[6] = biological target: Fuc(a1-2)[Gal(a1-3)]Gal(b1-4)GlcNAc(b1-2)Man(a1-3)[Fuc(a1-2)[Gal(a1-3)]Gal(b1-4)GlcNAc(b1-2)Man(a1-6)]Man(b1-4)GlcNAc(b1-4)GlcNAc
How it was run: as §1

[7] = biological target: Fuc(a1-2)[Gal(a1-4)]Gal(b1-4)GlcNAc
How it was run: as §1

[8] = biological target: Fuc(a1-2)[GalNAc(a1-3)]Gal(b1-4)GlcNAc(b1-3)GalNAc
How it was run: as §1

[9] = biological target: Fuc(a1-3)[Gal(b1-4)]GlcNAc(b1-6)GalNAc
How it was run: as §1

[10] = biological target: Fuc(a1-3)[Gal3S(b1-4)]Glc
How it was run: as §1

[11] = biological target: Fuc(a1-3)[GalNAc(b1-4)]GlcNAc
How it was run: as §1

Gal(a1-3)Gal(b1-3)GlcNAc = biological target: Gal(a1-3)Gal(b1-3)GlcNAc
How it was run: as §1

[12] = biological target: Gal(a1-4)Gal(b1-4)GlcNAc(b1-2)Man(a1-3)[Gal(a1-4)Gal(b1-4)GlcNAc(b1-2)Man(a1-6)]Man(b1-4)GlcNAc(b1-4)GlcNAc
How it was run: as §1

Gal(b1-3)GalNAc = biological target: Gal(b1-3)GalNAc
How it was run: as §1

[13] = biological target: Gal(b1-3)GalNAc(b1-4)Gal(b1-4)Glc
How it was run: as §1

[14] = biological target: Gal(b1-3)GlcNAc(a1-6)Gal(b1-4)GlcNAc
How it was run: as §1

[15] = biological target: Gal(b1-3)GlcNAc(b1-3)Gal(b1-4)GlcNAc(b1-2)Man(a1-3)[Gal(b1-3)GlcNAc(b1-3)Gal(b1-4)GlcNAc(b1-2)Man(a1-6)]Man(b1-4)GlcNAc(b1-4)GlcNAc
How it was run: as §1

[16] = biological target: Gal(b1-3)[Fuc(a1-4)]GlcNAc(b1-3)Gal(b1-4)[Fuc(a1-3)]GlcNAc
How it was run: as §1

Gal(b1-4)Gal = biological target: Gal(b1-4)Gal
How it was run: as §1

[17] = biological target: Gal(b1-4)GlcNAc(b1-2)Man(a1-6)[GlcNAc(b1-2)Man(a1-3)]Man(b1-4)GlcNAc(b1-4)GlcNAc
How it was run: as §1

[18] = biological target: Gal(b1-4)GlcNAc(b1-3)Gal(b1-4)GlcNAc(b1-3)Gal(b1-4)GlcNAc(b1-3)Gal(b1-4)GlcNAc(b1-3)Gal(b1-4)GlcNAc(b1-2)Man(a1-3)[Gal(b1-4)GlcNAc(b1-3)Gal(b1-4)GlcNAc(b1-3)Gal(b1-4)GlcNAc(b1-3)Gal(b1-4)GlcNAc(b1-3)Gal(b1-4)GlcNAc(b1-2)Man(a1-6)]Man(b1-4)GlcNAc(b1-4)GlcNAc
How it was run: as §1

[19] = biological target: Gal(b1-4)GlcNAc(b1-3)Gal(b1-4)GlcNAc(b1-3)Gal(b1-4)GlcNAc(b1-3)Gal(b1-4)GlcNAc(b1-3)Gal(b1-4)GlcNAc(b1-2)[Gal(b1-4)GlcNAc(b1-3)Gal(b1-4)GlcNAc(b1-3)Gal(b1-4)GlcNAc(b1-3)Gal(b1-4)GlcNAc(b1-3)Gal(b1-4)GlcNAc(b1-6)]Man(a1-6)[Gal(b1-4)GlcNAc(b1-3)Gal(b1-4)GlcNAc(b1-3)Gal(b1-4)GlcNAc(b1-3)Gal(b1-4)GlcNAc(b1-3)Gal(b1-4)GlcNAc(b1-2)Man(a1-3)]Man(b1-4)GlcNAc(b1-4)[Fuc(a1-6)]GlcNAc
How it was run: as §1

[20] = biological target: Gal3S(b1-4)[Fuc(a1-3)]Glc6S
How it was run: as §1

Gal6S(b1-4)GlcNAc6S = biological target: Gal6S(b1-4)GlcNAc6S
How it was run: as §1

[21] = biological target: GalNAc(b1-4)GlcNAc(b1-2)Man
How it was run: as §1

GalNAc(b1-4)GlcNAc6S = biological target: GalNAc(b1-4)GlcNAc6S
How it was run: as §1

[22] = biological target: GalNAc3S(b1-4)[Fuc(a1-3)]GlcNAc
How it was run: as §1

GlcA(b1-3)Gal = biological target: GlcA(b1-3)Gal
How it was run: as §1

[23] = biological target: GlcNAc(a1-6)Gal(b1-4)GlcNAc
How it was run: as §1

B1: FimA (Actinomyces oris) (protein)
chain: MHHHHHHSSGVDLGTENLYFQSNAETPNYGNIKTDATGSLVIHKHLTGGGKDIGTPTGTAQNADDKGPAVEGVVFTAYPITDINLKDPAGWDTISNLSRTGVPDSACANPAAPTLGAHQFGTPKVSPATTKEGLATITEMPVQAYLVCETTTPGDIVQKAKPFVVTIPHPNTAAGADGQWIYDVNVYPKNEAIDVDKTIQAQKLNGYGVGSLIKFPVESTAPTLDAKSFYKYFQLKDTLDERLSEVTATDVSLEGTPLQPTDYKVETKQQTVTVTFTAEGLKKIKAAPGKKVSAVFQGKVTKAGNGAITNRAQVISDTLYAEQPPTPETPPTDPENPPTSDEVISRWGDLSIKKVDTHQQGQTKAGLQGAQFQLYKAKNAYANTCSNEKEGAPIAINGQTTLTTDAQGAIDIKGLFISDSIDGADRDNQVNAMERCYVLVETKAPAGYVLPAGNGAATPVKVKAGEETTDNVTVENTKQSVPGLPLTG
glycan array binding signal (z-score) [1]: 11.8 | glycan array binding signal (z-score) [2]: -0.927 | glycan array binding signal (z-score) (Fuc(a1-2)Gal(b1-4)Glc): -0.719 | glycan array binding signal (z-score) [3]: -0.627 | glycan array binding signal (z-score) [4]: -0.358 | glycan array binding signal (z-score) [5]: -0.317 | glycan array binding signal (z-score) [6]: 5.11 | glycan array binding signal (z-score) [7]: 5.14 | glycan array binding signal (z-score) [8]: -0.408 | glycan array binding signal (z-score) [9]: -0.64 | glycan array binding signal (z-score) [10]: -0.294 | glycan array binding signal (z-score) [11]: 3.5 | glycan array binding signal (z-score) (Gal(a1-3)Gal(b1-3)GlcNAc): -0.412 | glycan array binding signal (z-score) [12]: -0.497 | glycan array binding signal (z-score) (Gal(b1-3)GalNAc): 0.278 | glycan array binding signal (z-score) [13]: 3.27 | glycan array binding signal (z-score) [14]: -0.165 | glycan array binding signal (z-score) [15]: -0.744 | glycan array binding signal (z-score) [16]: 0.459 | glycan array binding signal (z-score) (Gal(b1-4)Gal): 0.292 | glycan array binding signal (z-score) [17]: -0.044 | glycan array binding signal (z-score) [18]: 3.42 | glycan array binding signal (z-score) [19]: 5.1 | glycan array binding signal (z-score) [20]: 3.23 | glycan array binding signal (z-score) (Gal6S(b1-4)GlcNAc6S): 4.75 | glycan array binding signal (z-score) [21]: -0.783 | glycan array binding signal (z-score) (GalNAc(b1-4)GlcNAc6S): 4.1 | glycan array binding signal (z-score) [22]: -0.099 | glycan array binding signal (z-score) (GlcA(b1-3)Gal): 0.311 | glycan array binding signal (z-score) [23]: -1.18
